According to the supplement of paper PMC11732987, “Enantioselective OTUD7B fragment discovery through chemoproteomics screening and high-throughput optimisation” (Communications Chemistry, 2025):

Assays:
Assay in all cases: log2 ratio of Biotin-Ahx-Ub-VS probe labelling (fragment/DMSO); higher = less target engagement (more negative = stronger competition), active = hit call of the paper (q ≤ 0.05, log2 ratio ≤ -1)
Conditions in all cases: compound concentration: 200 uM; treatment time: 3 h
[1] = target: T1, OTUD6B (UniProt Q8N6M0)
T1 sequence (whole entry): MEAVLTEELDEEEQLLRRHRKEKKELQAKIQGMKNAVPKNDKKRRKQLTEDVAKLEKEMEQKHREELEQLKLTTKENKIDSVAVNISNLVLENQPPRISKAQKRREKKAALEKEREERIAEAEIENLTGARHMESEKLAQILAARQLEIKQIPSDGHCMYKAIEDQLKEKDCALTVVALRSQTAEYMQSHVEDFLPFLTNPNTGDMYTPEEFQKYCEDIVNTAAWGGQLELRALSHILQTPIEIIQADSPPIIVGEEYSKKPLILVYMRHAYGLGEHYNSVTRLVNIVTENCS
Method in brief: (§1)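 In triplicate, 495 µg of HEK293T lysate per sample was incubated with fragment at 200 µM or vehicle for 3 h. Biotin-Ahx-Ub-VS was then added to 0.5 µM final for 1 h, and labelled DUBs were captured with NeutrAvidin, digested with LysC and trypsin, and measured by diaPASEF LC-MS/MS. Data are average log2 fragment/vehicle ratios by unpaired t-test from global-median-normalised Spectronaut label-free quantities, restricted to proteins with ≥2 unique peptides.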

[2] = target: T2, OTUD7B (UniProt Q6GQQ9)
T2 sequence (whole entry): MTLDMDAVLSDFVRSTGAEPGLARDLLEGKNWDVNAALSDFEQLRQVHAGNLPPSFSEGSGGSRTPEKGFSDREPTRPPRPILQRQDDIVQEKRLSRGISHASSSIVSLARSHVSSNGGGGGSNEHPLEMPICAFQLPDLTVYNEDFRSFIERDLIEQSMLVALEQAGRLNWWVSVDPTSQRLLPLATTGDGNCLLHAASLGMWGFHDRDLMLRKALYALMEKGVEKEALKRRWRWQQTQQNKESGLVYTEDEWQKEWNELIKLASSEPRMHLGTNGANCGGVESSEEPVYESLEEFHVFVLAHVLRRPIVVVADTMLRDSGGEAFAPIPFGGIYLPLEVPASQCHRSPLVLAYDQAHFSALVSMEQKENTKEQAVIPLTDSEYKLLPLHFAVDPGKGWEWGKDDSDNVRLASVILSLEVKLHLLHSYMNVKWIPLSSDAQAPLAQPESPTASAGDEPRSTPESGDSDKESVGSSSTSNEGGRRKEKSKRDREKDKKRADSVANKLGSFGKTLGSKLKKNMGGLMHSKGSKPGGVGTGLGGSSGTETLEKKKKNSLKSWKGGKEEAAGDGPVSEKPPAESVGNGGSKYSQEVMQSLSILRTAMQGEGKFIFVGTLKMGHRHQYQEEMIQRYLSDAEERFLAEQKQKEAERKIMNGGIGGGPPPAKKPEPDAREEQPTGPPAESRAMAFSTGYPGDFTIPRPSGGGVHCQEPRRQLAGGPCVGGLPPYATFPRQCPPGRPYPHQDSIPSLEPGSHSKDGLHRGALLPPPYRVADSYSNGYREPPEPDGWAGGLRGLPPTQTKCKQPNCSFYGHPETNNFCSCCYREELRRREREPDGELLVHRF
Method in brief: as §1

[3] = target: PRPF8 (UniProt Q6P2Q9)
Method in brief: as §1

[4] = target: T3, PSMD7 (UniProt P51665)
T3 sequence (whole entry): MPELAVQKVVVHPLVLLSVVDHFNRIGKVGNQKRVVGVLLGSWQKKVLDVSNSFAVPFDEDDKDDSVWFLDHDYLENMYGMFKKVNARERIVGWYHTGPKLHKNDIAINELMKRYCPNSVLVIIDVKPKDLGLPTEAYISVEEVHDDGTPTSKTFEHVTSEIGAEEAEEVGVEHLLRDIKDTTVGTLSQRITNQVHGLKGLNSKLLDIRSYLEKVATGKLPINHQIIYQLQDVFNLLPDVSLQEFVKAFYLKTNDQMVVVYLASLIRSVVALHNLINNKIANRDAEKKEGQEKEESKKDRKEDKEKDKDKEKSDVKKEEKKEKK
Method in brief: as §1

[5] = target: UCHL1 (UniProt P09936)
Method in brief: as §1

[6] = target: T4, UCHL3 (UniProt P15374)
T4 sequence (whole entry): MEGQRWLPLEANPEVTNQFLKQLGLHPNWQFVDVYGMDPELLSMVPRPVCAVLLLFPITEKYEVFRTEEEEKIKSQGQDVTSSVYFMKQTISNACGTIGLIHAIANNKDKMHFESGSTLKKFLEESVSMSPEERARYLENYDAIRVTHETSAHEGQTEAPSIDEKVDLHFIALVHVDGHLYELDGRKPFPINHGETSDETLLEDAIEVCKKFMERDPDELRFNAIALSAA
Method in brief: as §1

[7] = target: T5, UCHL5 (UniProt Q9Y5K5)
T5 sequence (whole entry): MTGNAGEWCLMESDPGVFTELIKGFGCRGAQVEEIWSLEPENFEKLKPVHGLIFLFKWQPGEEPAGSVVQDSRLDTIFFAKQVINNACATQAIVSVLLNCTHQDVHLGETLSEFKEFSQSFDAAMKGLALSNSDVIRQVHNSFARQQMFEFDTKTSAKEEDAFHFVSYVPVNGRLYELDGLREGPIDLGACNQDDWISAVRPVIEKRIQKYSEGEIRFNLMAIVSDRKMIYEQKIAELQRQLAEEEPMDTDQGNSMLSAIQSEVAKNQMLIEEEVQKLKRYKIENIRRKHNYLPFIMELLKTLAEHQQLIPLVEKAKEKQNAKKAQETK
Method in brief: as §1

[8] = target: USP10 (UniProt Q14694)
Method in brief: as §1

[9] = target: T6, USP15 (UniProt Q9Y4E8)
T6 sequence (whole entry): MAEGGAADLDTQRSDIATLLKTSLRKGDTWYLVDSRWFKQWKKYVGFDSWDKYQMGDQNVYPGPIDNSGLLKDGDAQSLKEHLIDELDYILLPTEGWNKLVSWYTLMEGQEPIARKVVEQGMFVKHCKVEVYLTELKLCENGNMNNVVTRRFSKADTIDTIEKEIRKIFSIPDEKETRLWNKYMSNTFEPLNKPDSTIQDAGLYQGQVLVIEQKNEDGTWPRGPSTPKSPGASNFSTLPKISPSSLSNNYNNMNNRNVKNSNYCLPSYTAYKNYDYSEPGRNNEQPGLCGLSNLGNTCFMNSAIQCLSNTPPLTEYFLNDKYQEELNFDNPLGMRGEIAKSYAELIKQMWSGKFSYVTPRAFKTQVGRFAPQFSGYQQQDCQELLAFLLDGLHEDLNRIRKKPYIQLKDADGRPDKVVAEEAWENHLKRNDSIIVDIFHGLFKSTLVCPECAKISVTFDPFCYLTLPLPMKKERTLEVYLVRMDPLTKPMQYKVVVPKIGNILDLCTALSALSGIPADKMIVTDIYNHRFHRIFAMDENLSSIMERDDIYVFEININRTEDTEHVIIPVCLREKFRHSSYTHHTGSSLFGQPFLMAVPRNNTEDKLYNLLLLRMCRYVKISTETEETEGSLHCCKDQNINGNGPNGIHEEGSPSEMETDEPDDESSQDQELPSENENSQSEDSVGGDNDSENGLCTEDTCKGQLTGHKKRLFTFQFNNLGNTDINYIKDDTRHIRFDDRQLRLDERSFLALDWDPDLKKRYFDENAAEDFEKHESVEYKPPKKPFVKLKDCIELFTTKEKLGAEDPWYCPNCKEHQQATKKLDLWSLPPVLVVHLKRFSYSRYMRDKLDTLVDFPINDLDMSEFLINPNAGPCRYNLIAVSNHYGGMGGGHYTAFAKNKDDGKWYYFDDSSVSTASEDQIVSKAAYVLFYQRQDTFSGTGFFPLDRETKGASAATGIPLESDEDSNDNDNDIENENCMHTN
Method in brief: as §1

[10] = target: USP16 (UniProt Q9Y5T5)
Method in brief: as §1

Measured: log2 ratio of Biotin-Ahx-Ub-VS probe labelling

Chain of USP16 (Q9Y5T5 whole entry, looked up): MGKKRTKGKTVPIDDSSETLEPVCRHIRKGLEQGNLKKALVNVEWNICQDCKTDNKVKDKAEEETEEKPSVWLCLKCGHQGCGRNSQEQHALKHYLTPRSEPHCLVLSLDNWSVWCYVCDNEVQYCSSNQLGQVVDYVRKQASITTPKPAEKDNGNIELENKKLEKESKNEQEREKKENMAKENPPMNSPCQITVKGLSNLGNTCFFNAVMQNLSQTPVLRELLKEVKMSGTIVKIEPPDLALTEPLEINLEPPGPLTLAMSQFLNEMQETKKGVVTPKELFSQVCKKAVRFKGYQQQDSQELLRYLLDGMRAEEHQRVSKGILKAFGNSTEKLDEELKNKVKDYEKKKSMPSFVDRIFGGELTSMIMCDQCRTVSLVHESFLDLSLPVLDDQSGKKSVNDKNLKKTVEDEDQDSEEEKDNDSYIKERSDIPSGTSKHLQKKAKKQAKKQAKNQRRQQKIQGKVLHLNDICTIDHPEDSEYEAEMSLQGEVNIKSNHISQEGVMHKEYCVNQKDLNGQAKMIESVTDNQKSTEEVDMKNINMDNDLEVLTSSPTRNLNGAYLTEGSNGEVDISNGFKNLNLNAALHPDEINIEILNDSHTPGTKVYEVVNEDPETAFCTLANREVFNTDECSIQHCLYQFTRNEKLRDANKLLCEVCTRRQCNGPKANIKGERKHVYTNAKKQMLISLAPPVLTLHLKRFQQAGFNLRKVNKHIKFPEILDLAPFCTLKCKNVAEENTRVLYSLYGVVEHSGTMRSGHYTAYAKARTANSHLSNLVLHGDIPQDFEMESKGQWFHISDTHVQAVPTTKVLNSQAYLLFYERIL
Chain of UCHL1 (P09936 whole entry, looked up): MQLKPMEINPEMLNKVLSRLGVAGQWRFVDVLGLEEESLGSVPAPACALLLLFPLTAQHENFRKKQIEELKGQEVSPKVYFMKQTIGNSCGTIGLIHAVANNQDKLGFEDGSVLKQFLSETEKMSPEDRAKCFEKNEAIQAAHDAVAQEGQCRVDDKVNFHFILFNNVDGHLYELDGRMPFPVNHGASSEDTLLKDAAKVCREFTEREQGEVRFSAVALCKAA
Chain of USP10 (Q14694 whole entry): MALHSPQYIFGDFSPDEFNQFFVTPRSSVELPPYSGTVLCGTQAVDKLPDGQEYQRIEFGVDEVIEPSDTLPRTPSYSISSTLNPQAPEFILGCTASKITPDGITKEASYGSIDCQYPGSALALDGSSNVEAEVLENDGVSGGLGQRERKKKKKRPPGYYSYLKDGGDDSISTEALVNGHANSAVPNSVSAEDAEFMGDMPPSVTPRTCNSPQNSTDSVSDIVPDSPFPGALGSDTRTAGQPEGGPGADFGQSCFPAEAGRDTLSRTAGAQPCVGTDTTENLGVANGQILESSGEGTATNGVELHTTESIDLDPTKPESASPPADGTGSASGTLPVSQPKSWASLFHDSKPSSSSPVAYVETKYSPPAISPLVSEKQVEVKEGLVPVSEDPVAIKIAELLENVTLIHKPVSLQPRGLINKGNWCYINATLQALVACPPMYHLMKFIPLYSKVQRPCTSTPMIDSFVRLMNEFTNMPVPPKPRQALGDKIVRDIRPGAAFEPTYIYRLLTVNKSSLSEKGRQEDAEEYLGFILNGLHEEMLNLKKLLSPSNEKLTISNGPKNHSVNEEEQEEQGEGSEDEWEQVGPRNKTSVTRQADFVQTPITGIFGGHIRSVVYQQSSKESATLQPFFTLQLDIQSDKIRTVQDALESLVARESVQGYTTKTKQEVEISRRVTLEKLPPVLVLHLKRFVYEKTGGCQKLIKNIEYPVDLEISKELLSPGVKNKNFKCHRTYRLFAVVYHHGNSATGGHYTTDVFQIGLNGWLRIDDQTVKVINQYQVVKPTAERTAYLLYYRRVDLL

O=C(CCl)N(Cc1ccsc1)C1CC1
inactive: [1] 0.0351 | [2] -0.317 | [3] -0.0299 | [4] -0.114 | [5] -0.773 | [6] 0.415 | [7] -0.238 | [8] -0.125 | [9] 0.02 | [10] 0.463
